Values joined by “and” are separate entries in the source; they are usually repeats but may differ in a detail not shown here. Equal values may be shown once. Out of some 5,500 compounds screened, about 2,000 (36%) were called active. Roughly 18% stayed inconclusive and do not appear here. Cut-off read from the data, not from the text of the source: active = normalized growth mostly below about 0.91 (no sharp cut-off); inconclusive = no clear call, values can overlap the other calls; inactive = mostly above about 0.92. Some of the results follow.
Assay: chemical genetic growth profiling, strain panel (AID 1159580);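 note: tested at 20 µM; growth read once vehicle control cultures reached saturation at 30 °C; 1 = growth at the plate median or of vehicle wells; lower values mean less growth of the strain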
Details: S. cerevisiae deletion strains, growth OD

Measured: normalized growth

CN1C(=O)CCS(=O)(=O)C1c1ccc(Cl)cc1 (stereo unspecified)
inactive: locus YAL013W, strain DEP1, active compounds read low 1.01 | locus YAL021C, strain ccr4, active compounds read low 0.981 | locus YAL026C, strain drs2, active compounds read low 0.982 | locus YAL030W, strain snc1, active compounds read low 0.992 | locus YAL040C, strain CLN3, active compounds read low 1.03 | locus YBL061C, strain skt5, active compounds read low 1 | locus YBR009C, strain hhf1, active compounds read low 0.953 | locus YBR021W, strain FUR4, active compounds read low 1.02 | locus YBR023C, strain chs3, active compounds read low 0.995 | locus YBR171W, strain sec66, active compounds read low 0.988 | locus YBR229C, strain ROT2, active compounds read low 1.01 | locus YBR231C, strain swc5, active compounds read low 0.965 | locus YBR279W, strain paf1, active compounds read low 0.99 | locus YCL011C, strain gbp2, active compounds read low 1.01 | locus YCL016C, strain dcc1, active compounds read low 1.01 | locus YCL029C, strain bik1, active compounds read low 1.02 | locus YCL061C, strain MRC1 (second series), active compounds read low 0.999 | locus YCL061C, strain MRC1, active compounds read low 0.99 | locus YCL069W, strain vba3, active compounds read low 0.949 | locus YCR088W, strain abp1, active compounds read low 0.982 | locus YDL005C, strain med2, active compounds read low 0.991 | locus YDL035C, strain GPR1, active compounds read low 1.02 | locus YDL040C, strain nat1, active compounds read low 0.973 | locus YDL074C, strain BRE1, active compounds read low 1.04 | locus YDL101C, strain DUN1, active compounds read low 1.02 | locus YDL134C, strain PPH21, active compounds read low 1.01 | locus YDL185W, strain tfp1, active compounds read low 1.03 | locus YDL192W, strain arf1, active compounds read low 1.01 | locus YDR001C, strain nth1, active compounds read low 0.976 | locus YDR069C, strain doa4, active compounds read low 0.971 | locus YDR101C, strain arx1, active compounds read low 1.01 | locus YDR137W, strain rgp1, active compounds read low 0.993 | locus YDR150W, strain NUM1, active compounds read low 1.01 and 1 | locus YDR159W, strain sac3, active compounds read low 0.883 | locus YDR162C, strain NBP2, active compounds read low 1.02 | locus YDR195W, strain ref2 0.956 | locus YDR297W, strain sur2, active compounds read low 0.983 | locus YDR318W, strain mcm21, active compounds read low 1.01 | locus YDR334W, strain swr1, active compounds read low 0.951 | locus YDR335W, strain msn5, active compounds read low 0.972 | locus YDR363W, strain ESC2, active compounds read low 1.03 | locus YDR388W, active compounds read low 1.01 | locus YDR392W, strain spt3, active compounds read low 0.939 | locus YDR502C, strain sam2, active compounds read low 1.01 | locus YEL003W, strain gim4, active compounds read low 0.982 | locus YEL037C, strain rad23, active compounds read low 0.982 | locus YEL061C, strain CIN8 (second series), active compounds read low 0.995 | locus YEL061C, strain CIN8, active compounds read low 1.01 | locus YER002W, strain NOP16, active compounds read low 1.01 | locus YER015W, strain faa2, active compounds read low 0.985 | locus YER016W, strain bim1, active compounds read low 1.03 | locus YER110C, active compounds read low 1.01 | locus YER111C, strain swi4, active compounds read low 0.996 | locus YER155C, strain BEM2 (second series), active compounds read low 1 | locus YER155C, strain BEM2, active compounds read low 1.01 | locus YER167W, strain BCK2, active compounds read low 1.01 | locus YFR010W, strain ubp6, active compounds read low 0.954 | locus YGL078C, strain dbp3, active compounds read low 0.998 | locus YGL086W, strain mad1, active compounds read low 1.01 | locus YGL167C, strain pmr1, active compounds read low 0.963 | locus YGL173C, strain kem1, active compounds read low 0.953 | locus YGL227W, strain vid30, active compounds read low 0.98 | locus YGL240W, strain doc1, active compounds read low 0.963 | locus YGL248W, strain PDE1, active compounds read low 1.01 | locus YGL253W, strain hxk2, active compounds read low 0.995 | locus YGR078C, strain PAC10, active compounds read low 1.02 | locus YGR135W, strain pre9, active compounds read low 1.01 | locus YGR229C, strain SMI1, active compounds read low 1.03 | locus YGR252W, strain gcn5, active compounds read low 1.01 | locus YHR013C, strain ard1, active compounds read low 0.982 | locus YHR027C, strain rpn1, active compounds read low 0.98 | locus YHR030C, strain SLT2, active compounds read low 1.01 and 0.973 | locus YHR079C, strain IRE1 (second series), active compounds read low 1.02 | locus YHR079C, strain IRE1, active compounds read low 0.97 | locus YHR094C, strain hxt1, active compounds read low 1.01 | locus YHR129C, strain ARP1, active compounds read low 1.01 | locus YHR142W, strain chs7, active compounds read low 0.975 | locus YHR200W, strain rpn10, active compounds read low 1.01 | locus YIL066C, strain RNR3, active compounds read low 1.02 | locus YIL073C, strain SPO22, active compounds read low 1.05 | locus YIL125W, strain kgd1, active compounds read low 1.01 | locus YIR030C, strain dcg1, active compounds read low 1.01 | locus YJL092W, strain hpr5, active compounds read low 0.997 | locus YJL095W, strain BCK1 (second series), active compounds read low 0.977 | locus YJL095W, strain BCK1, active compounds read low 1.04 and 0.994 | locus YJL115W, strain asf1, active compounds read low 0.967 | locus YJL129C, strain trk1, active compounds read low 0.994 | locus YJL134W, strain LCB3, active compounds read low 1.01 | locus YJL154C, strain vps35, active compounds read low 0.989 | locus YJL164C, strain tpk1, active compounds read low 0.997 | locus YJL166W, strain qcr8, active compounds read low 0.943 | locus YJL168C, strain set2, active compounds read low 1.01 | locus YJL187C, strain SWE1 (second series), active compounds read low 1.03 | locus YJL187C, strain SWE1, active compounds read low 0.994 | locus YJR043C, strain POL32, active compounds read low 1.02 | locus YJR066W, strain TOR1, active compounds read low 0.885

— PubChem BioAssay AID1159580 (chemical genetic matrix, 2015)
